# Tests used:
# Test in all cases: DAPPL (digital affinity profiling via proximity ligation, sequencing); 10 mM Tris-HCl pH 7.5, 50 mM NaCl, 1 mM DTT, 4% glycerol, room temperature, 30 min; GST-TFs on glutathione beads, 16-mer random dsDNA library, 0.1% formaldehyde crosslink after washing; high values mean tight binding
# Conditions in all cases: protein: recombinant; tags: N-terminal GST; dsDNA, one strand shown
# FLI1 = target: T1, FLI1 (Homo sapiens, UniProt Q01543 1-452)
# T1 sequence: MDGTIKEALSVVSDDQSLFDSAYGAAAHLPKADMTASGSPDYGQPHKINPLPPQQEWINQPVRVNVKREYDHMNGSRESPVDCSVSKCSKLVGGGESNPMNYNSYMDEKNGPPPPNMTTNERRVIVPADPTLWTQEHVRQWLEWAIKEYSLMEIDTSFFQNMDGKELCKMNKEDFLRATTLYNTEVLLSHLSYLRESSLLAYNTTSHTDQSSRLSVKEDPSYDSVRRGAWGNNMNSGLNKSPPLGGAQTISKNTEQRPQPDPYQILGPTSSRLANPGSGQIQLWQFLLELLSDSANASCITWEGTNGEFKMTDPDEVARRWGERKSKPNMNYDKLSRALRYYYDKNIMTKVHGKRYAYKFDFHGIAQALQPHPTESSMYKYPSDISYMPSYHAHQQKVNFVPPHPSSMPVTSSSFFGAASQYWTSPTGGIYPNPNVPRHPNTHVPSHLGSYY
# Outline: (§1)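 Human transcription factors carrying a GST fusion were produced in yeast, bound to glutathione beads, tagged with DNA barcodes and pooled together with a tag-only sample. Each pool was held with 200 nmole of a random double-stranded 16-mer DNA library in Tris/NaCl/DTT/glycerol buffer for 30 min at room temperature, then washed, crosslinked in 0.1% formaldehyde, proximity-ligated with BsaI/T4 ligase (1 h, 37 °C), PCR-amplified and sequenced on an Illumina NextSeq500. Binding signal is the read frequency of each hexamer for a given factor divided by its frequency in the tag-only sample.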
# ELF1 = ELF1 (Homo sapiens, UniProt P32519 1-619)
# Sequence of ELF1 (P32519 whole entry): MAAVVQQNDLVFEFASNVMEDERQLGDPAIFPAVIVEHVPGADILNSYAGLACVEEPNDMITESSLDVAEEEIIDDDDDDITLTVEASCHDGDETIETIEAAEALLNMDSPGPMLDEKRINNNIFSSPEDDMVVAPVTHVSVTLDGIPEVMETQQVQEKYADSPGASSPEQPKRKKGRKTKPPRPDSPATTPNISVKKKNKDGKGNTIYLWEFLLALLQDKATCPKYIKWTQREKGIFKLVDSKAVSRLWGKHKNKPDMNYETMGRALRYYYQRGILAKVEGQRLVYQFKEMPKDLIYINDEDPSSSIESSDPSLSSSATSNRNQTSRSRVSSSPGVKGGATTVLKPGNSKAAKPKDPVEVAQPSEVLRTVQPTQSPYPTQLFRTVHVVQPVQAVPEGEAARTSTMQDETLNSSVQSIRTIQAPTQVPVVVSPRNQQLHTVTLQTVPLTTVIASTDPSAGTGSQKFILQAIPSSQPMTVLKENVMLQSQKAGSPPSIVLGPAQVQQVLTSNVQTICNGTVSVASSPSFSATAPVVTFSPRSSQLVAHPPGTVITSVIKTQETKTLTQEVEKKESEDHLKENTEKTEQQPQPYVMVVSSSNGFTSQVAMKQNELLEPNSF
# Outline: as §1
# SPIB = SPIB (Homo sapiens, UniProt Q01892 1-262)
# Sequence of SPIB (Q01892 whole entry): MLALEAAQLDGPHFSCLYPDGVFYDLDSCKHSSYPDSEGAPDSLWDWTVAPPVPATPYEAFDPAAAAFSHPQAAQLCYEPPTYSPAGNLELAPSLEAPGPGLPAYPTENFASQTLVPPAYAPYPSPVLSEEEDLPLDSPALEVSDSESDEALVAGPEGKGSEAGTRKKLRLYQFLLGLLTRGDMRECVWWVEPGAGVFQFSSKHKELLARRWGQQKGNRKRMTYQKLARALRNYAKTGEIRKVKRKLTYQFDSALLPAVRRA
# Outline: as §1
# ELF3 = target: T2, ELF3 (Homo sapiens, UniProt P78545 1-371)
# T2 sequence: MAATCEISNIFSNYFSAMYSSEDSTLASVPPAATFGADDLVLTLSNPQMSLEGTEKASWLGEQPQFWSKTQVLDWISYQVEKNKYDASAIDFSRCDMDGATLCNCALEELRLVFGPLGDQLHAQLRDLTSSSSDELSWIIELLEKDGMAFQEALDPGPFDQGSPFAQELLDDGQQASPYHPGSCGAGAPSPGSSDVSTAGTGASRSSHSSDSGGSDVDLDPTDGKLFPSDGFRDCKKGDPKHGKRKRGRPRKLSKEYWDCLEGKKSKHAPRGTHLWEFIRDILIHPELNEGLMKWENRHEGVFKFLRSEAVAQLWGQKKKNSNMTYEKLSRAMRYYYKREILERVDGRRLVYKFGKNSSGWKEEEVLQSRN
# Outline: as §1
# ETV1 = ETV1 (Homo sapiens, UniProt P50549 1-477)
# Sequence of ETV1 (P50549 whole entry): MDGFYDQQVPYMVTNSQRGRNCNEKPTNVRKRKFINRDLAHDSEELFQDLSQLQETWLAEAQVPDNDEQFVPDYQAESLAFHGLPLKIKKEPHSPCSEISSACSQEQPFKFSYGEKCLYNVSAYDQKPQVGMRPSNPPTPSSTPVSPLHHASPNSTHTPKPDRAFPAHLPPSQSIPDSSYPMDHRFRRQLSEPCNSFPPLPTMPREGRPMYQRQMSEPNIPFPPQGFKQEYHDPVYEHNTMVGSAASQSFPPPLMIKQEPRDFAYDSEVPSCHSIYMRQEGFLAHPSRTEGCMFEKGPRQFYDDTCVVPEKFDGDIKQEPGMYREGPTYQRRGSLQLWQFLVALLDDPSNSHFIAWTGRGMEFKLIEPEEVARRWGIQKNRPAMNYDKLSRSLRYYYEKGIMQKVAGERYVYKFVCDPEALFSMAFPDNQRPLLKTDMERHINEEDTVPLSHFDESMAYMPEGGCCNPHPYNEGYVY
# Outline: as §1
# ERF = target: T3, ERF (Homo sapiens, UniProt P50548 1-548)
# T3 sequence: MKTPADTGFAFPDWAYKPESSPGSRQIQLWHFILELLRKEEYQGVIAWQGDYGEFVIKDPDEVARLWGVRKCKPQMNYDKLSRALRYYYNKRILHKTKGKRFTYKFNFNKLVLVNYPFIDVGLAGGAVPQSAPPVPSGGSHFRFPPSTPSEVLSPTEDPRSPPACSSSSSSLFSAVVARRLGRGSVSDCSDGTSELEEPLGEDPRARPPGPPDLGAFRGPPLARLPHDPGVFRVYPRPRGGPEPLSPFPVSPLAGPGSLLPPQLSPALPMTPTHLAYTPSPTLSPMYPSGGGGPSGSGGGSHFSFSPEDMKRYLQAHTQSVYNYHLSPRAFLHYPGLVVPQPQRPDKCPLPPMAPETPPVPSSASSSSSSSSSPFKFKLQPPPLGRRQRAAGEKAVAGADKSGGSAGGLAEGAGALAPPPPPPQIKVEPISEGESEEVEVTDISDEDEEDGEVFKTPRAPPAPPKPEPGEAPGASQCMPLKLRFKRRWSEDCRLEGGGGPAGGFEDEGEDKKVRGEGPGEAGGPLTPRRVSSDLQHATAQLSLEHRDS
# Outline: as §1
# ETV3L = target: T4, ETV3L (Homo sapiens, UniProt Q6ZN32 1-361)
# T4 sequence: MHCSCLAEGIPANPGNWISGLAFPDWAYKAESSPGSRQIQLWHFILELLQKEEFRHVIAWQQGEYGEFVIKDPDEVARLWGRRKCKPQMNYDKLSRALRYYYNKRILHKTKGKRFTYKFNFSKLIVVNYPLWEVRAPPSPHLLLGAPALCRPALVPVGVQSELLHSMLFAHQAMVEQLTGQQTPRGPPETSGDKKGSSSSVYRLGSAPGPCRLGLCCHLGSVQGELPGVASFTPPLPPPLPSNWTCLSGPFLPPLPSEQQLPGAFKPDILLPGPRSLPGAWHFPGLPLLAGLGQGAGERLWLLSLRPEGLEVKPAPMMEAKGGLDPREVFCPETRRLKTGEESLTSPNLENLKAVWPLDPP
# Outline: as §1
# ETS2 = target: T5, ETS2 (Homo sapiens, UniProt P15036 1-469)
# T5 sequence: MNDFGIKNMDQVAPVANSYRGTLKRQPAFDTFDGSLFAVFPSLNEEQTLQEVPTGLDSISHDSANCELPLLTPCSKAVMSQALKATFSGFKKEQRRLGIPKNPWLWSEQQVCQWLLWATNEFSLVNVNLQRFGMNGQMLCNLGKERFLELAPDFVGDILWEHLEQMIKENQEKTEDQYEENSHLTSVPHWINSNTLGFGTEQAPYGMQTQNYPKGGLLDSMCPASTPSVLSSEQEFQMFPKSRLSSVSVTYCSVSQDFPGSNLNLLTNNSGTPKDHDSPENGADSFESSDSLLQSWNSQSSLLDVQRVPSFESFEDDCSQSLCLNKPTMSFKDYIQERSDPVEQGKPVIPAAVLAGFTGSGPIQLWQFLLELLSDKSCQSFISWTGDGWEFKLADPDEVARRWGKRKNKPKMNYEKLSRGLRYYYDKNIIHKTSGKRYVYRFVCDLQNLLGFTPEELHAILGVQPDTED
# Outline: as §1
# SPDEF = target: T6, SPDEF (Homo sapiens, UniProt O95238 1-335)
# T6 sequence: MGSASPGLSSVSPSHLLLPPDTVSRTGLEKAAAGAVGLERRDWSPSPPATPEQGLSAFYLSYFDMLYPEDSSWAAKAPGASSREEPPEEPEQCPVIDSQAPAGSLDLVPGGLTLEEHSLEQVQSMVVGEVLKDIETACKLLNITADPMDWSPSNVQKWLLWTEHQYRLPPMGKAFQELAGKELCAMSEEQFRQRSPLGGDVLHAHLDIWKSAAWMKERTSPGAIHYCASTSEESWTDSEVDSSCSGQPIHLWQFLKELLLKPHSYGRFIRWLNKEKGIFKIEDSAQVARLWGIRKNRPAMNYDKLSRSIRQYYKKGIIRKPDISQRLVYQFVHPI
# Outline: as §1
# ETV7 = target: T7, ETV7 (Homo sapiens, UniProt Q9Y603 1-341)
# T7 sequence: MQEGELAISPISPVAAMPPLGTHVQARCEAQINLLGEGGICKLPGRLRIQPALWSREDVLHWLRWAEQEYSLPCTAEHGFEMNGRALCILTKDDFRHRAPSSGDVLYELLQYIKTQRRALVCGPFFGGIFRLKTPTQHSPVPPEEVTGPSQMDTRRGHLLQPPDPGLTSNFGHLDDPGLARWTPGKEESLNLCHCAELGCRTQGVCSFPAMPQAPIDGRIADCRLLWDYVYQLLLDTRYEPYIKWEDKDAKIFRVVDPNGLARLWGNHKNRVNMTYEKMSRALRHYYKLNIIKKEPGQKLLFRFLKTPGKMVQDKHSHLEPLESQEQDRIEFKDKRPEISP
# Outline: as §1
# ELF5 = target: T8, ELF5 (Homo sapiens, UniProt Q9UKW6-2 1-255)
# T8 sequence: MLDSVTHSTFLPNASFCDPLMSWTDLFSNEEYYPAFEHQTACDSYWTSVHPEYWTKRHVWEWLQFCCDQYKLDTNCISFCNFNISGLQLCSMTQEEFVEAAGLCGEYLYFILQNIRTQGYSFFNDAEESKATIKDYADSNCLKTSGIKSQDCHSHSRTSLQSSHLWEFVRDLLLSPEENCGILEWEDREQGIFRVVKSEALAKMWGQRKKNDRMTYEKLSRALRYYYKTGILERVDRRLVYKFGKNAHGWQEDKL
# Outline: as §1
sequence,measurement,setting,value
GGATGG,binding signal,FLI1,"1.02 fold enrichment (6-mer frequency, TF over GST control)"
same,binding signal,ELF1,"1.05 fold enrichment (6-mer frequency, TF over GST control)"
same,binding signal,SPIB,"1.03 fold enrichment (6-mer frequency, TF over GST control)"
same,binding signal,ELF3,"1.13 fold enrichment (6-mer frequency, TF over GST control)"
same,binding signal,ETV1,"1.13 fold enrichment (6-mer frequency, TF over GST control)"
same,binding signal,ERF,"1.05 fold enrichment (6-mer frequency, TF over GST control)"
same,binding signal,ETV3L,"1.08 fold enrichment (6-mer frequency, TF over GST control)"
same,binding signal,ETS2,"1.03 fold enrichment (6-mer frequency, TF over GST control)"
same,binding signal,SPDEF,"1.09 fold enrichment (6-mer frequency, TF over GST control)"
same,binding signal,ETV7,"1.06 fold enrichment (6-mer frequency, TF over GST control)"
same,binding signal,ELF5,"1.03 fold enrichment (6-mer frequency, TF over GST control)"
